The whole screen tested about 370,000 compounds, of which about 1,100 (0.3%) were called active. Roughly 1% stayed inconclusive and do not appear here. The list comes from a sample in which actives are over-represented; it also holds similar structures and randomly drawn compounds. Values without a mark were called inactive. The call rests on the fitted dose curve; in most records, active means well fitted activation curve with a large enough effect; inconclusive means small, poorly fitted or top-dose-only effect; inactive means flat fitted curve, though single readings scatter.
Molecular target: Relaxin receptor 1 (Homo sapiens) (UniProt Q9HBX9)
Sequence (Q9HBX9 whole entry, looked up): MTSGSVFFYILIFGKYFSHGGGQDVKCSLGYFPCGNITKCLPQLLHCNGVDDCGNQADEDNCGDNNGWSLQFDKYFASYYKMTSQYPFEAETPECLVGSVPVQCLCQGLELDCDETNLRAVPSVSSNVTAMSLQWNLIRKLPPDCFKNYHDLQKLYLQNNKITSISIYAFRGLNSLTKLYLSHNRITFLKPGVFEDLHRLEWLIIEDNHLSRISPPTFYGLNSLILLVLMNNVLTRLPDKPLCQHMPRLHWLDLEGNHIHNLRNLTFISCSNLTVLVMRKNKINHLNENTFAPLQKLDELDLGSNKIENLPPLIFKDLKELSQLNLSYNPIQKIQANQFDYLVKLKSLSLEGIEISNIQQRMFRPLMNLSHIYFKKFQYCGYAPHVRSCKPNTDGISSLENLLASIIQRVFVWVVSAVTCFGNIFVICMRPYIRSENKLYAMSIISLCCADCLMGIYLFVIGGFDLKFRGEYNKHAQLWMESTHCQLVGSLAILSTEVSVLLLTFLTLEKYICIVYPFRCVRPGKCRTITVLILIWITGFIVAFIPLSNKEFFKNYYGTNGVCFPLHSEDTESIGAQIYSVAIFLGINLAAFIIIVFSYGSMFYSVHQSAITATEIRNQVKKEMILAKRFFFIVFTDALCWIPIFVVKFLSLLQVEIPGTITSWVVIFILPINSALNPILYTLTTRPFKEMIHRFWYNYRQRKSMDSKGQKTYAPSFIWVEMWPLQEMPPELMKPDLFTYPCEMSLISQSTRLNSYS
Assay: qHTS Assay for Agonists of the Relaxin Receptor RXFP1; further: nearly all actives have a fitted effect of over 60% in size
Settings: HEK293T-RXFP1 cAMP TR-FRET, 30 min; series mostly up to 57.5 µM; activation: at the top concentration
Source text: NIH Chemical Genomics Center [NCGC] NIH Molecular Libraries Probe Production Centers Network [MLPCN] MLPCN Grant: R03 MH085705-01A1 Assay Submitter (PI): Alexander Agoulnik NCGC Assay Overview: The relaxin hormone is involved in the variety of biological functions in normal tissues and diseases. The role of relaxin is well-established in female reproduction and parturition, mammary gland and endometrial development, maintenance of myometrial quiescence during pregnancy. Relaxin signaling through its G protein-coupled receptor (GPCR) RXFP1 results in ECM remodeling through regulation of collagen deposition, cell invasiveness, proliferation and overall tissue homeostasis. […] Recombinant human relaxin (rhRlx) is currently being tested in clinical trials as a protective agent in congestive heart failure, in treating severe preeclampsia, and as an anti-fibrotic agent in systemic sclerosis. Upon relaxin binding RXFP1 activation leads to the activation of adenylate cyclase (AC) via Gs. cAMP will activate PKA, which phosphorylates many signaling proteins. Thus, detection of cAMP increase is an easy and reliable indication of relaxin receptor activation. To screen for agonists of the relaxin receptor, a HEK293T cell line stably transfected with RXFP1 was used. RXFP1 activation was assayed by changes in cAMP levels as detected with a time-resolved fluorescence energy transfer (TR-FRET) cAMP detection kit.
NCGC Assay Protocol Summary: This is a cell-based assay for cAMP second messenger response to screen for agonists of the RXFP1 receptor. The assay was conducted in the presence of a PDE4 inhibitor (Ro 20174). The cells were lysed and the cAMP levels were measured with a TR-FRET cAMP kit. Presence of cAMP in the cell lysate disrupts binding between the cryptate-labeled anti-cAMP and d2-labeled cAMP pair, leading to a decrease in the TR-FRET signal. Data were normalized to the controls for basal activity (buffer only) and 100% activity (29 nM porcine relaxin). The EC50 values were determined from concentration-response data modeled with the standard Hill equation 1536-well assay protocol for the HEK293 RXFP1 cAMP assay: (1) Add 3 ul HEK293 RXFP1 cell culture. 2000 cells/well in DMEM/F12, 10% FBS, 1x Pen/Strep (dispensed offline with MultiDrop Combi). (2) Incubate 16-24 hr at 37C, 5% CO2. (3) Add 1 ul 400uM Ro20174 in DPBS, 0.05% BSA, 0.005% Tween 20. (3) Add 23 nl compounds in DMSO solution. Final concentration was 0.5 - 58 uM. (4) Incubate 30 min at 37C, 5% CO2. (5) Add 1 ul cAMP-d2 in lysis buffer (HTRF cAMP HiRange kit, CisBio). (6) Add 1 ul anti-cAMP antibody-cryptate in lysis buffer (HTRF cAMP HiRange kit, CisBio). (7) Incubate 30 min at room temperature. (6) Detect the assay plate in a ViewLux plate reader (PerkinElmer) with Ex=320 nm, Em1=615 nm and Em2=665 nm. Keywords: relaxin, RXFP1, RXFP2, G-protein coupled receptor, cAMP, agonist, high throughput screening, MLSMR, MLSCN, NIH Roadmap, qHTS and NCGC
On the % scale 0 is the no-effect control and ±100 the full control effect; potency means the concentration at half of the fitted maximal effect.

**Q.** `CC(=O)c1ccc(NC(=O)CCc2nc(-c3ccc(C)cc3)no2)cc1` was tested. Which “activation” value did it give?
**A.** 5.37%

**Q.** How did the “activation” value turn out when `Cc1ccccc1CSc1nc(-c2ccccc2)nc2c1Cc1c(CO)cnc(C)c1O2` was run?
**A.** 6.11%

**Q.** How did the “activation” value turn out when `COc1cc(OC)cc(C(=O)Nc2c(C(=O)Nc3ccc(F)cc3)oc3ccccc23)c1` was run?
**A.** 21.3%

**Q.** With `Cc1ccc(CNC(=O)CCc2c(C)nc3nc(CNC(=O)OC(C)(C)C)nn3c2C)cc1` as the compound, how does the “activation” value read?
**A.** 0.404%

**Q.** How did the “activation” value turn out when `Cn1c(=O)c2c(SCC(=O)N3CCOCC3)nc(C3CC3)nc2n(C)c1=O` was run?
**A.** 9.17%

**Q.** Which “activation” value does the source give for `CCCC(=O)N1CCN(c2nc3c(OC)ccc(C)c3s2)CC1` here?
**A.** -0.0199%

**Q.** For `CCN(CC)S(=O)(=O)c1ccc(C(=O)N=c2sc3cccc(OC)c3n2C)cc1`, which “activation” value is on record?
**A.** 3.69%

**Q.** Which “activation” value does the source give for `C#CC(C)(C)NC(=O)CSc1nc2c(c(=O)n(C)c(=O)n2C)n1CCCC` here?
**A.** 5.88%

**Q.** Which “activation” value does the source give for `FC(F)(F)c1cc(Nc2nc3ccccc3c3nncn23)ccc1Cl` here?
**A.** 2.38%

**Q.** How did the “activation” value turn out when `COc1ccc(C2=NC3(CCCCC3)N(CC(=O)Nc3ccc(C(C)C)cc3)C2=O)cc1` was run?
**A.** 0.659%

**Q.** With `COc1cccc(Cn2c(CNS(=O)(=O)c3ccc(Cl)s3)nc3cccnc32)c1` as the compound, how does the “activation” value read?
**A.** 1.25%

**Q.** For `CCc1ccc(-n2c(SCc3cc(=O)n4cc(Br)ccc4n3)nc3[nH]ncc3c2=O)cc1`, which Potency is on record?
**A.** 20 µM (active)

**Q.** With `CC1(C)Cc2nc3sc4c(SCC(=O)NC(c5ccccc5)c5ccccc5)ncnc4c3cc2CO1` as the compound, how does the Potency read?
**A.** 3.16 µM (active)

**Q.** With `CCCS(=O)(=O)c1c(Nc2ccccc2C)sc(C(=O)c2ccccc2)c1N` as the compound, how does the “activation” value read?
**A.** 1.63%

**Q.** Which “activation” value does the source give for `COc1ccccc1CCNC(=O)CSc1nnc2ccc(-c3cccnc3)nn12` here?
**A.** 21.2%

**Q.** `COc1ccc(S(=O)(=O)NCC(c2ccc(N(C)C)cc2)N2CCCC2)cc1` (stereo not drawn) was tested. Which “activation” value did it give?
**A.** 1.24%

**Q.** With `Cc1ccc(Cl)cc1N1CCN(S(=O)(=O)c2cc3[nH]c(=O)c(=O)[nH]c3cc2C)CC1` as the compound, how does the “activation” value read?
**A.** -0.379%

**Q.** With `CCC(C)Nc1oc(-c2ccc(COc3ccc(Cl)cc3)o2)nc1C#N` (stereo not drawn) as the compound, how does the “activation” value read?
**A.** 0.927%

**Q.** How did the “activation” value turn out when `Cc1c(C)n(Cc2ccc(Cl)cc2)c2ccc(C(=O)NCCc3ccc(S(N)(=O)=O)cc3)cc12` was run?
**A.** -0.239%

**Q.** For `Cc1nnc(SCc2cccc(Cl)c2)n(N)c1=O`, which “activation” value is on record?
**A.** 2.6%

**Q.** `O=C(CSc1nccn1C1CCCC1)Nc1cc(C(F)(F)F)ccc1Cl` was tested. Which “activation” value did it give?
**A.** 1.18%

**Q.** Which “activation” value does the source give for `COCCNC(=O)c1cc(-c2cccc(Cl)c2)on1` here?
**A.** -2.02%

**Q.** For `O=C(COc1ccc2c3c(c(=O)oc2c1)CCC3)NC1CCCCC1`, which “activation” value is on record?
**A.** 3.76%

**Q.** `CCN(CC)c1ccc(C2C(C(N)=O)=C(C)Nc3nc(SCc4ccccc4)nn32)cc1` (stereo not drawn) was tested. Which “activation” value did it give?
**A.** 3.85%

**Q.** `COc1cccc(C(=O)Nc2nnc(S(=O)(=O)N(C)c3ccccc3)s2)c1` was tested. Which “activation” value did it give?
**A.** 1.2%

**Q.** With `O=C(COc1ccc(Cl)cc1)Nc1ccccc1OCc1cc(=O)n2ccccc2n1` as the compound, how does the “activation” value read?
**A.** 6.2%

**Q.** With `CC(=O)N1CCCc2cc(S(=O)(=O)Nc3ccc(Cl)cc3F)ccc21` as the compound, how does the “activation” value read?
**A.** -0.63%

**Q.** Which “activation” value does the source give for `CCCC(=O)Nc1cc2nn(-c3ccccc3)nc2cc1C` here?
**A.** 1.57%

**Q.** How did the “activation” value turn out when `COc1ccc(NC(=O)CCc2nnc3n(CC(C)C)c(=O)c4ccccc4n23)cc1OC` was run?
**A.** 1.01%

**Q.** Which “activation” value does the source give for `O=C(COc1ccc2c3c(c(=O)oc2c1)CCCC3)NCC(O)c1ccccc1` (stereo not drawn) here?
**A.** 25.9%

**Q.** `COc1cccc(-c2nc(CS(=O)(=O)CC(=O)N3CCN(c4cc(C)ccc4C)CC3)c(C)o2)c1` was tested. Which “activation” value did it give?
**A.** -2.79%

**Q.** `CCOC(=O)c1sc(=NC(=O)c2ccc(Br)cc2)n(C)c1C` was tested. Which Potency did it give?
**A.** 17.8 µM (active)

**Q.** How did the “activation” value turn out when `Cc1c(Cl)cccc1NC(=O)Cn1cc(C(=O)c2cccs2)c2ccccc21` was run?
**A.** 2.58%

**Q.** Which “activation” value does the source give for `CCc1ccc(NC(=O)CN2CCSc3ccc(S(=O)(=O)N4CCCC4)cc32)cc1` here?
**A.** 1.82%

**Q.** How did the “activation” value turn out when `COc1ccc(CNC(=O)CSc2n[nH]c(-c3ccc(F)cc3)n2)cc1` was run?
**A.** 1.03%

**Q.** With `O=C(CSc1nccn1-c1ccc(F)cc1)Nc1cccc2ccccc12` as the compound, how does the “activation” value read?
**A.** -0.361%

**Q.** How did the “activation” value turn out when `CCCCC(=O)Nc1nnc(S(=O)(=O)N(C)Cc2ccco2)s1` was run?
**A.** 0.754%

**Q.** With `CC(=O)Nc1cccc(NC(=O)CSc2nccn2Cc2ccc3c(c2)OCO3)c1` as the compound, how does the “activation” value read?
**A.** 2.66%

**Q.** Which “activation” value does the source give for `COc1ccc(-c2cn3c(n2)sc2cc(C(=O)Nc4ccccc4F)ccc23)cc1` here?
**A.** 12.7%

**Q.** How did the “activation” value turn out when `COC(=O)c1ccc(CSc2ccc3nnc(-c4ccccc4)n3n2)o1` was run?
**A.** 7.04%

**Q.** How did the “activation” value turn out when `O=C(CN1CCN(Cc2ccc(Cl)cc2)C1=O)NCc1ccc(F)cc1` was run?
**A.** 3.31%

**Q.** For `Cc1nn(C(=O)c2c(F)cccc2F)c(C)c1S(=O)(=O)N1CCOCC1`, which “activation” value is on record?
**A.** 0.115%

**Q.** Which “activation” value does the source give for `Cc1ccc(S(=O)(=O)N(Cc2nc(-c3ccc(Cl)cc3)no2)C2CCCCC2)cc1` here?
**A.** 0.473%

**Q.** For `Cc1ccc(CCNC(=O)c2ccc3c(c2)nc2n3CCC(C)C2)cc1` (stereo not drawn), which “activation” value is on record?
**A.** -2.6%

**Q.** With `O=C1CN(C(=O)Nc2ccccc2C(F)(F)F)C(c2ccccc2)c2c(sc3c2CCCC3)N1` (stereo not drawn) as the compound, how does the “activation” value read?
**A.** -3.54%

**Q.** `CCN1CCN(Cc2c(O)ccc3oc(C)c(C(=O)Nc4ccc(C)cc4C)c23)CC1` was tested. Which “activation” value did it give?
**A.** 0.265%

**Q.** With `COc1ccc(-c2noc(-c3ccc(N4CCN(c5ccccc5)CC4)c([N+](=O)[O-])c3)n2)cc1OC` as the compound, how does the “activation” value read?
**A.** -5.38%

**Q.** For `CCOc1ccccc1C(=O)Nc1ccc2c(c1)N(C)C(=O)c1ccccc1S2`, which “activation” value is on record?
**A.** 1.45%

**Q.** `CC1CCN(C(=O)Cn2c(=O)n(-c3ccc(Cl)cc3)c(=O)c3c4c(sc32)CCC4)CC1` was tested. Which “activation” value did it give?
**A.** 26.2%

**Q.** `CCCCn1c(SCC(=O)N2CCOCC2)nc2c1c(=O)n(C)c(=O)n2C` was tested. Which Potency did it give?
**A.** 15.8 µM (active)

**Q.** How did the “activation” value turn out when `Cc1ccc(Nc2c(-c3ccc(Cl)cc3)nc3sccn23)c(C)c1` was run?
**A.** 0.704%

**Q.** Which “activation” value does the source give for `COc1cccc(-n2cc(C(=O)NCc3cccc(Cl)c3)c3ccccc3c2=O)c1` here?
**A.** 1.08%

**Q.** With `COc1ccccc1/C=C/c1nc(C#N)c(NC(C)c2ccccc2)o1` (stereo not drawn) as the compound, how does the “activation” value read?
**A.** 17.5%

**Q.** For `CCOC(=O)CNC(=O)CSc1ccc2nnc(-c3cccnc3)n2n1`, which Potency is on record?
**A.** 17.8 µM (active)

**Q.** How did the “activation” value turn out when `CC(C)c1ccc(NC(=O)c2ccc(Cn3nc(N4CCN(c5ccccc5)CC4)ccc3=O)o2)cc1` was run?
**A.** -0.547%

**Q.** For `COc1ccc(CNC(=O)c2cc3c(=O)[nH]c4ccccc4c3s2)cc1`, which “activation” value is on record?
**A.** 20.9%

**Q.** Which “activation” value does the source give for `Cc1nn2c(=O)cc(COC(=O)c3cccc(NC(=O)COc4ccccc4Cl)c3)nc2s1` here?
**A.** 0.441%

**Q.** How did the “activation” value turn out when `CCCn1c(=N)n(CC(O)COc2ccccc2OC)c2ccccc21` (stereo not drawn) was run?
**A.** -0.0771%

**Q.** How did the “activation” value turn out when `CC1Cc2cc(S(=O)(=O)CCC(=O)Nc3ccc(F)c(Cl)c3)ccc2N1C(=O)C1CC1` (stereo not drawn) was run?
**A.** -0.89%

**Q.** `Cc1cc2c(cc3c(SCc4cccc(Cl)c4)nnc(C)n32)o1` was tested. Which Potency did it give?
**A.** 22.4 µM (active)

**Q.** For `COc1ccc2c(c1)Cc1sc(NC(=O)c3ccccc3Br)nc1-2`, which “activation” value is on record?
**A.** -0.462%

**Q.** Which “activation” value does the source give for `Fc1ccc(Nc2nc(SCc3ccccc3Cl)nc3ccccc23)cc1` here?
**A.** -0.424%

**Q.** `Cc1ccc(C)n1-c1nnc(N2CCC(C(=O)NCc3ccccc3Cl)CC2)s1` was tested. Which “activation” value did it give?
**A.** -1.52%

From PubChem BioAssay AID2676 (National Center for Advancing Translational Sciences (NCATS), 2010)
